Among the data in PubChem BioAssay (EPA / NIEHS) are outcome and AC50 values, retold here.

Common to all, as to settings: mRNA level, 48 h; actives raise or lower the signal
Read-out in test [1]: sulfotransferase 2A1 (SULT2A1), SULT2A1 (gene 6822)
Put plainly: LTEA_HepaRG_SULT2A1: Life Technologies and Expression Analysis (LTEA) Assay for sulfotransferase 2A1 (SULT2A1) using HepaRG (AID 2283531). Summed up:
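Cells were plated and cultured 48 h, switched to serum-free induction medium, then dosed in duplicate for 48 h (8 concentrations, max 100 uM). RNA was isolated and SULT2A1 expression measured by qRT-PCR; gain or loss of signal fitted relative to DMSO.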

Read-out in test [2]: Transforming Growth Factor (TGFA), TGFA (gene 7039)
Put plainly: LTEA_HepaRG_TGFA: Life Technologies and Expression Analysis (LTEA) Assay for Transforming Growth Factor (TGFA) using HepaRG (AID 2283532). Summed up: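 Differentiated HepaRG cells exposed 48 hours in serum-free induction medium, 0.5% DMSO vehicle, 8-point half-log series from 100 uM, in duplicate. TGFA mRNA by TaqMan qRT-PCR, normalised to ACTB, GAPDH, POLR2A; bidirectional fit versus DMSO.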

Read-out in test [3]: Transforming Growth Factor (TGFB1), TGFB1 (gene 7040)
The test is described as follows: LTEA_HepaRG_TGFB1: Life Technologies and Expression Analysis (LTEA) Assay for Transforming Growth Factor (TGFB1) Transporter using HepaRG (AID 2283533). A digest of the protocol:
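Expression change of TGFB1 in human HepaRG cells is measured after a 48 h chemical exposure, up to 100 uM in 0.5% DMSO vehicle. Curves are fitted in both directions relative to the DMSO baseline.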

Read-out in the next test: TIMP1, TIMP1 (gene 7076)
The test is described as follows: LTEA_HepaRG_TIMP1: Life Technologies and Expression Analysis (LTEA) Assay for TIMP1 using HepaRG (AID 2283534).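 As to outcome: TaqMan qRT-PCR signal normalized to ACTB GAPDH and POLR2A housekeeping genes.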 A digest of the protocol:
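We dosed human liver HepaRG cultures for 48 hours with up to 100 uM test chemical and measured TIMP1 expression by qRT-PCR. Activity in either direction is fitted relative to the 0.5% DMSO vehicle.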

Read-out in test [4]: Tumor necrosis factor receptor 1 (TNFRSF1A), TNFRSF1A (gene 7132)
The test is described as follows: LTEA_HepaRG_TNFRSF1A: Life Technologies and Expression Analysis (LTEA) Assay for Tumor necrosis factor receptor 1 (TNFRSF1A) using HepaRG (AID 2283535). A digest of the protocol: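 Expression of TNFRSF1A in human HepaRG liver cells was measured by qRT-PCR 48 h after chemical dosing (maximum 100 uM). Bidirectional curve fitting used 0.5% DMSO as baseline.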

Read-out in test [5]: Thyroid Hormone Responsive (THRSP), THRSP (gene 7069)
The test is described as follows: LTEA_HepaRG_THRSP: Life Technologies and Expression Analysis (LTEA) Assay for Thyroid Hormone Responsive (THRSP) using HepaRG (AID 2283536). As for the experimental part: (§1) LTEA_HepaRG is a cell based, multiplexed-readout assay that uses HepaRG, a human liver cell line, with measurements taken at 48 hours after chemical dosing on a 96-well plate.LTEA_HepaRG_THRSP is one of 102 assay component(s) measured in the LTEA HepaRG cell culture assay. It is a marker of NR mediated metabolism.Data from the assay component LTEA_HepaRG_THRSP was analyzed into 1 endpoint. This assay endpoint, LTEA_HepaRG_THRSP, was analyzed with bidirectional fitting relative to DMSO as the negative control and baseline of activity. Using a type of inducible reporter, measures of mRNA induction for gain or loss-of-signal activity can be used to understand regulation of transcription factor activity. To generalize the intended target to other relatable targets, this assay endpoint is annotated to the growth factor intended target family, where the subfamily is NR mediated metabolism.
(§2) A total of 1060 chemcials from the ToxCast library were tested in eight-point concentration-response experiments. Cell culture and cytotoxicity assays were conducted at Thermo Fisher Scientific's Custom Services facility (Madison, WI). A single lot of human HepaRG cells (Thermo Fisher Scientific, Frederick, MD) was used for the cell culture experiments. 96-well format collagen type I coated plates of human HepaRG cells were prepared using established methods. Briefly, cryopreserved HepaRG cells were thawed, plated at a density of approximately 100,000 cells/well in HepaRG Thaw, Plate, and General Purpose media (HPRG770, Thermo Fisher Scientific), and incubated for 48 hours. 0.5% DMSO was selected as vehicle control to balance the requisite need of DMSO in HepaRG cultures to maintain differentiation (for example, baseline metabolism, proportions of hepatocytes vs. cholangiocytes), while enabling further hepatic receptor pathway activation (for example, PXR and CAR) in response to chemical exposure. 48 hours after plating, the culture medium was replaced with HepaRG Serum-Free Incudtion Media. Cells were exposed to each test chemical in duplicate and maintained in CO2 incubators for another 48 hours. Chemical plates were thawed to room temperature and 200x concentrations of treatment groups were prepared. 8-point conentration-reponse curves were made with the highest exposure at 100 uM, followed by half-log dilutions, all in 0.5% DMSO. Each test plate contained variouse controls, induction positive controls (1mM phenobarbital), cytotoxicity positive controls ([…] aflatoxin B1), vehicle controls (0.5% DMSO), and total lysis controls (0.5% DMSO). Cell morphology images were taken using an Essen IncuCyte FLR automated microscope, with six 96-well plates imaged in about 24 minutes. Images were captured and exported and JPEG files. Spent culture media was transfered to black-well plates for the LDH assay, and remaining media was sorted at -80 C for later use. Cells were treated with RLT buffer and frozen until shipped for gene expression analysis. Total RNA was isolated from the cell suspension in 75 uL of Buffer RLT (Qiagen, Germantown, MD 20874) by Quintiles/Expression Analysis (Durham, NC) using a custom isolation procedure. Total RNA from each plate well was transferred to a preamplification plate. Fluidigm's 96.96 Dynamic ArrayTM (Fluidigm, Amsterdam, the Netherlands) technology was used for gene expression analyses by quantitative reverse transcription polymerase chain reaction (qRT-PCR, performed by Quintiles/Expression Analysis, Durham, NC)89. Standard TaqManTM Assays (Applied Biosystems/ThermoFisher Scientific, Foster City, CA) were used to assess the expression of 93 genes selected based on their selectivity and sensitivity to important hepatic receptors known to be modulated by environmental chemicals; importance in human hepatocyte functionality; and hepatotoxicity. […]

Read-out in test [6]: Cellular tumor antigen p53 (Homo sapiens) (UniProt P04637)
The test is described as follows: LTEA_HepaRG_TP53: Life Technologies and Expression Analysis (LTEA) Assay for Tumor Protein P53 (TP53) using HepaRG (AID 2283537). A digest of the protocol: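 HepaRG, 48 h exposure, top 100 uM, half-log 8-point, 0.5% DMSO vehicle, duplicates. Read: TP53 mRNA by TaqMan qRT-PCR, normalised to ACTB/GAPDH/POLR2A; bidirectional fit vs DMSO.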

Read-out in test [7]: UDP glucuronosyltransferase (UGT1A1), UGT1A1 (gene 54658)
The test is described as follows: LTEA_HepaRG_UGT1A1: Life Technologies and Expression Analysis (LTEA) Assay for UDP glucuronosyltransferase (UGT1A1) using HepaRG (AID 2283538). A digest of the protocol:
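HepaRG cells, 0.5% DMSO vehicle, 48 h exposure in serum-free induction medium to 8-point half-log series topping at 100 uM, in duplicate. UGT1A1 mRNA by Fluidigm qRT-PCR, normalized to ACTB/GAPDH/POLR2A; bidirectional fit versus DMSO.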

Read-out in test [8]: UDP glucuronosyltransferase (UGT1A6), UGT1A6 (gene 54578)
Put plainly: LTEA_HepaRG_UGT1A6: Life Technologies and Expression Analysis (LTEA) Assay for UDP glucuronosyltransferase (UGT1A6) using HepaRG (AID 2283539). As for the experimental part: as §1, with “96-well plate.LTEA_HepaRG_UGT1A6” for “96-well plate.LTEA_HepaRG_THRSP”, “component LTEA_HepaRG_UGT1A6” for “component LTEA_HepaRG_THRSP”, “endpoint, LTEA_HepaRG_UGT1A6,” for “endpoint, LTEA_HepaRG_THRSP,”, “the transferase” for “the growth factor”, “is glucuronosyltransferase.” for “is NR mediated metabolism.”
as §2

Read-out in test [9]: X-box binding protein 1 (XBP1), XBP1 (gene 7494)
Put plainly: LTEA_HepaRG_XBP1: Life Technologies and Expression Analysis (LTEA) Assay for X-box binding protein 1 (XBP1) using HepaRG (AID 2283540). Summed up: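 Human HepaRG monolayers receive test chemical for 48 h across an eight-point half-log series starting at 100 uM. XBP1 mRNA gain or loss is scored against DMSO by qRT-PCR.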

SMILES strings stand for the structures. Several values for one entry are separate records, joined by “and”; a condition that tells them apart may be missing. Equal entries are not always repeated. Some structures have more than one record in an assay (separate samples or runs), and their calls can disagree. Activity calls are given as the source filed them. The calls were made as follows: active = hit-call score of the fitted dose curve at least 0.9, where 1 is the maximum; inactive = score below 0.9.

Chain of Cellular tumor antigen p53 (Homo sapiens) (P04637 whole entry, looked up): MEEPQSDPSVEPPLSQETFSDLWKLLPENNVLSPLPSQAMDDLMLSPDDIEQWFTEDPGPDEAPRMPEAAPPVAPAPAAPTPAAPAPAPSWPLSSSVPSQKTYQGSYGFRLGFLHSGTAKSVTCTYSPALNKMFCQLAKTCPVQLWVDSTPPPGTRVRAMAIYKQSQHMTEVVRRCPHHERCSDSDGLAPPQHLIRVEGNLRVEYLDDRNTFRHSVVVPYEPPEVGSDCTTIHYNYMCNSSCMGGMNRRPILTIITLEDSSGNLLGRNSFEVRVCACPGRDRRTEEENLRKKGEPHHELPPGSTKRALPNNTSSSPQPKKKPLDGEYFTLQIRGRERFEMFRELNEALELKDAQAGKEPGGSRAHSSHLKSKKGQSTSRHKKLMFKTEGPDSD

What is called AC50 is the concentration at which the activity in the assay is half-maximal. With `CCCCOCCOCCO`, the outcome in test [1] was “inactive”; in [2], “inactive”; in test [3] it was “inactive”; with TIMP1, TIMP1 (gene 7076) it was “inactive”; in test [4], “inactive”; in test [5], “inactive”. For the same compound, the compound was called inactive in [6], in test [8] and in [9]. In test [7], the AC50 was 50 µM (active).
For the compound `C[C@]12CC[C@@H]3c4ccc(O)cc4CC[C@H]3[C@@H]1CC[C@@H]2O`, the results for the half-maximal activity concentration (AC50) in [1] and in test [7] were 50 µM (active) and 10.3 µM (active), respectively. The outcome was “inactive” in [2]; “inactive” in [3]; “inactive” in the test with TIMP1, TIMP1 (gene 7076); “inactive” in test [4]; “inactive” in test [5]; “inactive” in test [6]. Also, the compound was classed as inactive in test [8] and in [9].
For `C#C[C@]1(O)CC[C@H]2[C@@H]3CCc4cc(O)ccc4[C@H]3CC[C@@]21C`, the outcome was “inactive” in test [1]; “inactive” in test [2]; “inactive” in test [3]; “inactive” in the test with TIMP1, TIMP1 (gene 7076); “inactive” in test [4]; “inactive” in test [5]. Moreover, the result in [6], in [7], in test [8] and in [9] was inactive.
Take `COC(=O)c1ccc(C(=O)OC)cc1`: the outcome is “inactive” in test [1]; “inactive” in [2]; “inactive” in test [3]; “inactive” in the test with TIMP1, TIMP1 (gene 7076); “inactive” in test [4]; “inactive” in [5]. The compound was called inactive in [6], in [7], in test [8] and in test [9].
Take `CC/C(=C(\c1ccccc1)c1ccc(OCCN(C)C)cc1)c1ccccc1`: the half-maximal activity concentration (AC50) is 74.6 µM (active) in test [1]; 94.2 µM (active) in test [2]; 73.5 µM (active) in test [3]; 83.7 µM (active) in the test with TIMP1, TIMP1 (gene 7076); 66.3 µM (active) in [4]; 45.8 µM (active) and 40 µM (active) in [6]. The AC50 is 32.1 µM (active) in [7]; 45.8 µM (active) in [8]; 45.8 µM (active) and 96.2 µM (active) in test [9]. In addition, the outcome in test [1] was “inactive”; in test [2] it was “inactive”; in test [3], “inactive”; in the test with TIMP1, TIMP1 (gene 7076), “inactive”; in test [4], “inactive”; in test [5], “inactive”. For the same compound, the compound was called inactive in test [7] and in [8].
Take `C=C(C)C(N)=O`: the outcome in [1] is “inactive”; in test [2], “inactive”; in [3], “inactive”; in the test with TIMP1, TIMP1 (gene 7076), “inactive”; in test [4], “inactive”; in test [5], “inactive”. The outcome in test [6], in test [7], in test [8] and in test [9] was inactive.
Consider `O=C(c1ccc(OCCN2CCCCC2)cc1)c1c(-c2ccc(O)cc2)sc2cc(O)ccc12`, for which the AC50 is 50 µM (active) in [1]; 75.2 µM (active) in [2]; 50 µM (active) with TIMP1, TIMP1 (gene 7076); 50 µM (active) in test [7]; 50 µM (active) in test [8]; 50 µM (active) in test [9]. For the same compound, the call in test [3], in test [4], in test [5] and in [6] was inactive.
